Records with an inconclusive call do not appear. Activity calls are given as the source filed them. How the source made its calls, unless noted: active means hit-call score of the fitted dose curve at least 0.9, where 1 is the maximum; inconclusive means response in the unintended direction; inactive means score below 0.9.

Assay [1] is described as follows: ATG_TAL_CIS: Attagene CIS-FACTORIAL HepG2 Assay for human TAL Basal Promoter (AID 2282966; active means hit-call score of the fitted dose curve at least 0.9, where 1 is the maximum; inactive means score below 0.9;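 further: background control endpoint measuring basal TAL promoter reporter mRNA not a specific factor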). To be noted: HepG2 Attagene cis-factorial TAL promoter reporter; actives raise or lower the signal. The essentials: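 Steps: transfect HepG2 with multiple reporter transcription units; dose 24 h; isolate RNA, reverse-transcribe, PCR-amplify, label with 6-FAM, digest with HpaI; resolve by capillary electrophoresis. Bidirectional fitting against DMSO baseline.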

The nature of assay [2]: ATG_TGFb_CIS: Attagene CIS-FACTORIAL HepG2 Assay for human Transforming Growth Factor (TGF) (AID 2282967; active means hit-call score of the fitted dose curve at least 0.9, where 1 is the maximum; inactive means score below 0.9). To be noted: HepG2 Attagene CIS TGFb reporter, mRNA transcription; actives raise or lower the signal. The essentials:
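Bidirectional fitting relative to DMSO gave the endpoint. Underlying data: reporter mRNA from HepG2 cells carrying transiently transfected cis-regulated reporter constructs, harvested 24 h after dosing and analyzed by RT-PCR and capillary electrophoresis.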

The target of assay [3] is X-box-binding protein 1 (Homo sapiens) (UniProt P17861). The assay can be described thus: ATG_Xbp1_CIS: Attagene CIS-FACTORIAL HepG2 Assay for human X-box Binding Protein 1 (XBP1) (AID 2282972; active means hit-call score of the fitted dose curve at least 0.9, where 1 is the maximum; inactive means score below 0.9). To be noted: HepG2 XBP1 cis-element reporter, Attagene multiplex; actives raise or lower the signal. The essentials:
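HepG2 cells transiently transfected with multiple cis-element reporter units report endogenous TF activity; 24 h exposure, then reporter mRNA measured by RT-PCR, 6-FAM labelling, HpaI digestion and capillary electrophoresis. Bidirectional fitting versus DMSO.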

Assay [4] is described as follows: ATG_M_19_TRANS: Attagene TRANS-FACTORIAL HepG2 Assay for M19 Transcription Factor (Internal Marker) (AID 2282974). To be noted: HepG2 Attagene TRANS-FACTORIAL M19 internal marker reporter. The procedure, abridged:
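Multiplexed TRANS format: HepG2 liver cells bearing transient GAL4-UAS reporter units, chemical treatment 24 h, reporter transcripts quantified by RT-PCR plus capillary electrophoresis. DMSO defines baseline.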

For assay [5], the target named is Oxysterols receptor LXR-alpha (Homo sapiens) (UniProt Q13133). The assay can be described thus: ATG_LXRa_TRANS: Attagene TRANS-FACTORIAL HepG2 Assay for human Liver X Receptor alpha (LXRa) (AID 2282980). As to conditions: HepG2 Attagene TRANS reporter, LXRa transactivation. The procedure, abridged:
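In this multiplexed TRANS system, compounds act on HepG2 cells carrying GAL4-UAS reporter units and a receptor-GAL4 fusion for 24 h. Induced reporter RNA is amplified, fluorescently labelled and sized by capillary electrophoresis, with DMSO as baseline.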

In assay [6] the target is Oxysterols receptor LXR-beta (Homo sapiens) (UniProt P55055). Kind of assay: ATG_LXRb_TRANS: Attagene TRANS-FACTORIAL HepG2 Assay for human Liver X Receptor beta (LXRb) (AID 2282981). As to conditions: HepG2 Attagene TRANS GAL4-LXRb reporter, mRNA. The essentials: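 Transient transfection HepG2 (multiplexed RTUs, GAL4-UAS); NR-Gal4 chimera; 24 h exposure; RNA → RT-PCR → 6-FAM primer extension → HpaI → CE; increase vs DMSO.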

Assay [7] is described as follows: ATG_M_06_TRANS: Attagene TRANS-FACTORIAL HepG2 Assay for M06 Transcription Factor (Internal Marker) (AID 2282983).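 Further: reporter transcript level by RT-PCR then capillary electrophoresis fluorescence.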 As to conditions: HepG2 Attagene TRANS M06 internal marker reporter. The procedure, abridged: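 Internal-marker background readout from a multiplexed TRANS reporter system in HepG2; 24 h dosing; mRNA induction quantified by RT-PCR plus capillary electrophoresis fluorescence; DMSO as negative control and baseline.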

Assay [8] is described as follows: ATG_M_32_TRANS: Attagene TRANS-FACTORIAL HepG2 Assay for M32 Transcription Factor (Internal Marker) (AID 2282984).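 Further: transcript level of a background control reporter unit measured by RT-PCR and capillary electrophoresis.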 To be noted: HepG2 Attagene TRANS M32 internal marker reporter. The essentials: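 Measures reporter mRNA induction in human HepG2 liver cells after 24 h chemical treatment. Transcripts from transiently transfected GAL4-UAS reporter units are amplified, fluorescently labelled and sized by capillary electrophoresis; gain of signal relative to DMSO.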

Assay [9] addresses Transcriptional activator Myb (Homo sapiens) (UniProt P10242). The assay can be described thus: ATG_Myb_CIS: Attagene CIS-FACTORIAL HepG2 Assay for human Myeloblastosis (Myb) Proto-Oncogene Transcription Factor (AID 2282986; active means hit-call score of the fitted dose curve at least 0.9, where 1 is the maximum; inactive means score below 0.9). To be noted: HepG2 Attagene CIS-FACTORIAL Myb reporter transcription; actives raise or lower the signal. The essentials:
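Using HepG2 liver cells bearing transiently transfected cis-promoter reporter constructs, the assay measures induction or loss of reporter mRNA after 24 hours of dosing. Detection used fluorescently labeled RT-PCR products separated by capillary electrophoresis.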

Assay [10] has as its target Nuclear respiratory factor 1 (Homo sapiens) (UniProt Q16656). The assay can be described thus: ATG_NRF1_CIS: Attagene CIS-FACTORIAL HepG2 Assay for human Nuclear Respiratory Factor 1 (NRF1) Orphan Gene (AID 2282987; active means hit-call score of the fitted dose curve at least 0.9, where 1 is the maximum; inactive means score below 0.9). As to conditions: HepG2 NRF1 cis-element reporter, Attagene multiplex; actives raise or lower the signal. The procedure, abridged: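 Reporter mRNA induction or loss in HepG2 cells after 24 h dosing; cis-regulated reporter constructs report endogenous transcription-factor activity. Quantified by RT-PCR/capillary electrophoresis fluorescence, DMSO-referenced.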

Assay [11] in a line: ATG_GAL4_TRANS: Attagene TRANS-FACTORIAL HepG2 Assay for GAL4 (Internal Marker) (AID 2282976). As to conditions: HepG2 Attagene TRANS GAL4 internal marker reporter. The essentials:
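Liver HepG2 line bearing multiplexed GAL4-UAS reporter constructs; 24 h chemical treatment. Transcripts were quantified as fluorescent fragments on capillary electrophoresis after RT-PCR and HpaI cut, with activity fitted upward from DMSO.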

The target of assay [12] is Glucocorticoid receptor (Homo sapiens) (UniProt P04150). Kind of assay: ATG_GR_TRANS: Attagene TRANS-FACTORIAL HepG2 Assay for human Glucocorticoid Receptor (GR) (AID 2282978).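 Further: activators score as hits since higher reporter transcript over DMSO is fitted.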 As to conditions: HepG2 Attagene TRANS GR reporter, mRNA transcription. The essentials: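 Transiently transfected HepG2 cells express chimeric NR-GAL4 proteins acting on GAL4-UAS reporter units. Compounds are applied for 24 h. mRNA induction over DMSO is measured by capillary electrophoresis.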

Assay [13] addresses Hepatocyte nuclear factor 4-alpha (Homo sapiens) (UniProt P41235). The assay can be described thus: ATG_HNF4a_TRANS: Attagene TRANS-FACTORIAL HepG2 Assay for human Hepatocyte Nuclear Factor 4 alpha (HNF4a) (AID 2282982). As to conditions: HepG2 HNF4a transactivation reporter, mRNA readout. The essentials:
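Readout is fluorescent reporter-transcript fragments resolved by capillary electrophoresis after RT-PCR from HepG2 cells dosed for 24 h. Cells carried transfected GAL4-UAS reporter constructs measuring exogenous NR-GAL4 chimera activity; DMSO served as baseline.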

The target in assay [14] is Nuclear receptor subfamily 4 group A member 2 (Homo sapiens) (UniProt P43354). Kind of assay: ATG_NURR1_TRANS: Attagene TRANS-FACTORIAL HepG2 Assay for human Nuclear Receptor Related Protein 1 (NURR1) (AID 2282985). To be noted: HepG2 Attagene TRANS reporter, mRNA readout. The essentials: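 Transient transfection of HepG2, human liver cells, with multiple GAL4-UAS reporter transcription units. Cells dosed 24 h, RNA isolated, reverse-transcribed, PCR-amplified, FAM-labelled, HpaI-digested, sized by capillary electrophoresis. DMSO served as negative control.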

Assay [15] has as its target Bile acid receptor (Homo sapiens) (UniProt Q96RI1). The assay can be described thus: ATG_FXR_TRANS: Attagene TRANS-FACTORIAL HepG2 Assay for Farnesoid X Receptor (FXR) (AID 2282979).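 Further: hits raise reporter mRNA above DMSO so AC50 marks FXR activation.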 As to conditions: HepG2 Attagene TRANS FXR-GAL4 reporter transcription. The procedure, abridged:
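After 24 h chemical treatment of transfected HepG2 cells, GAL4-UAS reporter transcripts driven by an exogenous FXR-GAL4 fusion were measured by RT-PCR and capillary electrophoresis. Increases over DMSO were fitted.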

A short description of assay [16]: ATG_VDRE_CIS: Attagene CIS-FACTORIAL HepG2 Assay for human Vitamin D Receptor Element (VDRE) (AID 2282968; active means hit-call score of the fitted dose curve at least 0.9, where 1 is the maximum; inactive means score below 0.9). To be noted: HepG2 VDRE cis-reporter transcription, actives raise or lower the signal. The essentials: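 Reporter mRNA induction, quantified by capillary electrophoresis of fluorescently labelled RT-PCR products, was read 24 h after dosing HepG2 cells carrying transiently transfected cis-regulated reporter units; gain or loss relative to DMSO.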

The target of assay [17] is Nuclear receptor subfamily 1 group I member 3 (Homo sapiens) (UniProt Q14994). Kind of assay: ATG_CAR_TRANS: Attagene TRANS-FACTORIAL HepG2 Assay for human Constitutive Androstane Receptor (CAR) (AID 2282969).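 Further: activators raise reporter mRNA above DMSO so AC50 marks induction.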 As to conditions: HepG2 Attagene TRANS-FACTORIAL CAR reporter. The procedure, abridged:
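Readout is reporter mRNA induction, quantified by fluorescent primer extension and capillary electrophoresis after RT-PCR. Cells were HepG2 transiently carrying chimeric NR-Gal4 constructs with GAL4-UAS reporters, treated for 24 h; activity scored upward from DMSO.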

Bile acid receptor (Homo sapiens), sequence (Q96RI1 whole entry, looked up, the tested form may be a part): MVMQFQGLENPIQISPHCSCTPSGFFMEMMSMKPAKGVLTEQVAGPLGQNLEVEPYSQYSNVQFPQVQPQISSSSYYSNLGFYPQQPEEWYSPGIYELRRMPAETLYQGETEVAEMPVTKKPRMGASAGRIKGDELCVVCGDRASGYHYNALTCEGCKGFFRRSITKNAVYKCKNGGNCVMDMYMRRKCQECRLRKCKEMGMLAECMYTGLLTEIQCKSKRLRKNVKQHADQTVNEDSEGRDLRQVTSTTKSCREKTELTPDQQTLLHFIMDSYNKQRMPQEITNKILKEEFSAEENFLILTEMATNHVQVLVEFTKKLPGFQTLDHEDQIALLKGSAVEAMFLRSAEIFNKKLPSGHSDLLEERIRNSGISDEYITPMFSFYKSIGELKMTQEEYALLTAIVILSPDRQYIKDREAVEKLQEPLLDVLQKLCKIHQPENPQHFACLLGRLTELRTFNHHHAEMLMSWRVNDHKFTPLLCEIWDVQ
Nuclear receptor subfamily 4 group A member 2 (Homo sapiens), sequence (P43354 whole entry, looked up, the tested form may be a part): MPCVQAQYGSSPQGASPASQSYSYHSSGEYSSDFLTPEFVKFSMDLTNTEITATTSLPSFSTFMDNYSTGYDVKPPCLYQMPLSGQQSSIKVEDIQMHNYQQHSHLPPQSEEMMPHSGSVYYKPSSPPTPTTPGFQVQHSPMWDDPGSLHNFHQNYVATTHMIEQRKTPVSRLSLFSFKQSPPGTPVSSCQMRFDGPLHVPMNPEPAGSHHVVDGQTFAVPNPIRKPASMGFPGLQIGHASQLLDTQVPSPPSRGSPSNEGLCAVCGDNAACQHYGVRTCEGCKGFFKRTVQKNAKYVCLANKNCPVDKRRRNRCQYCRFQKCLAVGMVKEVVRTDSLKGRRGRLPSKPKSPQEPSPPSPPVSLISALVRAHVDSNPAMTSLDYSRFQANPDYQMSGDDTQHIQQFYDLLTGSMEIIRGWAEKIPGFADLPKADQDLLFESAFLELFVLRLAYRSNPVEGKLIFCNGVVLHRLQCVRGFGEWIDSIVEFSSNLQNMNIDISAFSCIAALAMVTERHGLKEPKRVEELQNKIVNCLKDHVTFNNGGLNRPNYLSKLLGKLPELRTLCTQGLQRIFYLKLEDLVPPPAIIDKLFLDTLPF
Oxysterols receptor LXR-alpha (Homo sapiens), sequence (Q13133 whole entry, looked up, the tested form may be a part): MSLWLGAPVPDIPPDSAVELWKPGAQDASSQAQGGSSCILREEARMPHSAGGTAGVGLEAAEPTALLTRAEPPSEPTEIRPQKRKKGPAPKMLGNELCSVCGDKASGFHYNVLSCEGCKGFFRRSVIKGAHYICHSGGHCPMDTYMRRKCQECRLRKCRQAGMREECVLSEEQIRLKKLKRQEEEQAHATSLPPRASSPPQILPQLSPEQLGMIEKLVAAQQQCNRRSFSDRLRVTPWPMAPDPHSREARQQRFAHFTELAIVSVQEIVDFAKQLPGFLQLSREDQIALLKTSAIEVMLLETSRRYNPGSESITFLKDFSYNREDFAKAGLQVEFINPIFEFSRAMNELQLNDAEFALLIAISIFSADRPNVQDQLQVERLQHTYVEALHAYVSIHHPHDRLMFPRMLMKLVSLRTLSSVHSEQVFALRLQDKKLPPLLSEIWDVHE
Oxysterols receptor LXR-beta (Homo sapiens), sequence (P55055 whole entry, looked up, the tested form may be a part): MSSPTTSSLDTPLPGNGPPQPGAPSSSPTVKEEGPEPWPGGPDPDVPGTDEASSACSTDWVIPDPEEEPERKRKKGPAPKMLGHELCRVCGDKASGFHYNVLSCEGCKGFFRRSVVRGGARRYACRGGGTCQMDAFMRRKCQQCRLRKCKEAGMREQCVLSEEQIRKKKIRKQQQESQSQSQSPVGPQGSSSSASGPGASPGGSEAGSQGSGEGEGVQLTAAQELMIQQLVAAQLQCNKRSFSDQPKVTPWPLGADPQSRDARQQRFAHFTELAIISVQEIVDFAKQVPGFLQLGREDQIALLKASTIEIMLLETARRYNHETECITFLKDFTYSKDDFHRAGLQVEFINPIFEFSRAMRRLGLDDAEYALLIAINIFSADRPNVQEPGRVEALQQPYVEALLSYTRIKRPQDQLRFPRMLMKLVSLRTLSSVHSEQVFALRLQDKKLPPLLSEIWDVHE
Glucocorticoid receptor (Homo sapiens), sequence (P04150 whole entry, looked up, the tested form may be a part): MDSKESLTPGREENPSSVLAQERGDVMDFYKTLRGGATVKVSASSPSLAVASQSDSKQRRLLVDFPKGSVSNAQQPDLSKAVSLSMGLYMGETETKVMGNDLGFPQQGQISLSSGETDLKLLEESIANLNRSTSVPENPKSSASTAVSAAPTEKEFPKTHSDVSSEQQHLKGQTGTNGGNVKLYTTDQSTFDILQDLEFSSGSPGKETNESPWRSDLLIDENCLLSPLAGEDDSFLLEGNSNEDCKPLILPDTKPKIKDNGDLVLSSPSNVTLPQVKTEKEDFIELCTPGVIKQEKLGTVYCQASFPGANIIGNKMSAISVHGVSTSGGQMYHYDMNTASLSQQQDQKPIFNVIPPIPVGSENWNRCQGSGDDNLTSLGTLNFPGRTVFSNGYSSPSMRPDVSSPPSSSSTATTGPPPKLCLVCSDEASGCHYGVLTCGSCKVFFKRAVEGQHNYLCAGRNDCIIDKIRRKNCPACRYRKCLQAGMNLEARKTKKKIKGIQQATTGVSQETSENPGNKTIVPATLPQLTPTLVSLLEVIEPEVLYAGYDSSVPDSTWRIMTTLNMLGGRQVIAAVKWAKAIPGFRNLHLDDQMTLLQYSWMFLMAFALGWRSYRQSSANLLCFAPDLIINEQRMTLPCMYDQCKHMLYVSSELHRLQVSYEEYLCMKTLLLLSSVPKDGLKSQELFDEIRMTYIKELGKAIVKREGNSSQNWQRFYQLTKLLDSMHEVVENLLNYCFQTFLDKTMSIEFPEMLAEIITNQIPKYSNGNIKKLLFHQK
Nuclear respiratory factor 1 (Homo sapiens), sequence (Q16656 whole entry, looked up): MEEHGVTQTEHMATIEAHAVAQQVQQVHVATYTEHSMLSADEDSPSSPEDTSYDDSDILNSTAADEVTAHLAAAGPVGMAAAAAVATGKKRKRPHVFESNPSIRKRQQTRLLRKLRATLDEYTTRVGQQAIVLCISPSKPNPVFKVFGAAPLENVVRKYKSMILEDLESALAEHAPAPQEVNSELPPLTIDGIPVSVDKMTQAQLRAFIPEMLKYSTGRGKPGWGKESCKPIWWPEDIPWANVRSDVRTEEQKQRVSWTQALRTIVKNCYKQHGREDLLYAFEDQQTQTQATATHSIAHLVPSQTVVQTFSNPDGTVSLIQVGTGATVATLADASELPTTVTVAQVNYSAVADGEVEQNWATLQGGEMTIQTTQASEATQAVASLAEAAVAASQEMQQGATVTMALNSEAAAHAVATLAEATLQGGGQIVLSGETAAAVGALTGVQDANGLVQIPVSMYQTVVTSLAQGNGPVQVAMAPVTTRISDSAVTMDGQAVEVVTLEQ
Transcriptional activator Myb (Homo sapiens), sequence (P10242 whole entry, looked up): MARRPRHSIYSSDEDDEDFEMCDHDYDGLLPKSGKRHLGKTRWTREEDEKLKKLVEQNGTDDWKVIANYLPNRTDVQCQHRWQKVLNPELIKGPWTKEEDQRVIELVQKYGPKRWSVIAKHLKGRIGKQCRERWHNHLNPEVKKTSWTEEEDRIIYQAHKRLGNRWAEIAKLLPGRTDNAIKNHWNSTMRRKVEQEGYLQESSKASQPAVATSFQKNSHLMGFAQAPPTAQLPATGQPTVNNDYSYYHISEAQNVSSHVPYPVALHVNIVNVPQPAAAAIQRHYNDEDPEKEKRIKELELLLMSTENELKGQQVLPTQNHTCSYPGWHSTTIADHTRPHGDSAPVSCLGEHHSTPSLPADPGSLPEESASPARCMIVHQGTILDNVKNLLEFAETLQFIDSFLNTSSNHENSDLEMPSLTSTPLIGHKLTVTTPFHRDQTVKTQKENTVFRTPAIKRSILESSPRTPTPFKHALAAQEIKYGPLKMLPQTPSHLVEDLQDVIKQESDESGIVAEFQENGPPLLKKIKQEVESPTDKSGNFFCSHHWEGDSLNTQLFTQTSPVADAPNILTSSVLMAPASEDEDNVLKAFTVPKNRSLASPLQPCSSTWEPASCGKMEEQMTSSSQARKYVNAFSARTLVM
X-box-binding protein 1 (Homo sapiens), sequence (P17861 whole entry, looked up): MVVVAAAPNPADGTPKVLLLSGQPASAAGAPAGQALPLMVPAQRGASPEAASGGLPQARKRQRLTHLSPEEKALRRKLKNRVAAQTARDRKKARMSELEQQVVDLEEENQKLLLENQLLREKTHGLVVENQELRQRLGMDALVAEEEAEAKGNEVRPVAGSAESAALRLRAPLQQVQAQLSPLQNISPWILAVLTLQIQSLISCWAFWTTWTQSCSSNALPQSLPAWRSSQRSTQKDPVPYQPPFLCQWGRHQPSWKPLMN
Hepatocyte nuclear factor 4-alpha (Homo sapiens), sequence (P41235 whole entry, looked up, the tested form may be a part): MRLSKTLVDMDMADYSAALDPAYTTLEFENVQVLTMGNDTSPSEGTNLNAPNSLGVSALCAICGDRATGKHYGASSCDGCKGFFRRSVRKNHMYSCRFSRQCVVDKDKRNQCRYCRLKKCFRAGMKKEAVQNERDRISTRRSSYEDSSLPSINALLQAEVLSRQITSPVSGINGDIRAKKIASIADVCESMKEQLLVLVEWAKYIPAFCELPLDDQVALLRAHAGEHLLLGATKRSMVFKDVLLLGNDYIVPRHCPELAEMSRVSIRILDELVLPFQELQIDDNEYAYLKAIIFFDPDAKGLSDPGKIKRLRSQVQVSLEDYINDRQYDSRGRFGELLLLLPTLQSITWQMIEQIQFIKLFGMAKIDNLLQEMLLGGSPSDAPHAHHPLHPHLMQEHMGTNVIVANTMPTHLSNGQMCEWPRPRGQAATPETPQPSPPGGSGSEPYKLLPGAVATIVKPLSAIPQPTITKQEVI
Nuclear receptor subfamily 1 group I member 3 (Homo sapiens), sequence (Q14994 whole entry, looked up, the tested form may be a part): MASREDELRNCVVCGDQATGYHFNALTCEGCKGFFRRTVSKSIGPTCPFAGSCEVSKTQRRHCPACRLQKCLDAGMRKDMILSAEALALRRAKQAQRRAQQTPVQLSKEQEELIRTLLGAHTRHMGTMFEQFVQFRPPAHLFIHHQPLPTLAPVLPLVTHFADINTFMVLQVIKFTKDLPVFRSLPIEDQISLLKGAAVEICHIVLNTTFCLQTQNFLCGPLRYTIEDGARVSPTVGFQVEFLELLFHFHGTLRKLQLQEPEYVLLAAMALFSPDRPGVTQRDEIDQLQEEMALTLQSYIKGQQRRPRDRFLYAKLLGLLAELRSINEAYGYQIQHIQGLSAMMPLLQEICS

As to `CSc1nc(NC2CC2)nc(NC(C)(C)C)n1`, the compound was classed as inactive in assay [1], in assay [2], in [3], in [4], in assay [5] and in assay [6]. In addition, the outcome in [7], in assay [8], in [9] and in [10] was inactive.

As to `[Ca+2]`, the compound was classed as inactive in assay [1], in assay [2], in [3], in assay [11], in assay [12] and in [5]. The compound was classed as inactive in assay [6], in assay [13], in [7], in assay [14], in assay [9] and in assay [10].

Regarding `C[C@H]1C[C@@H]2[C@H]([C@@H](O)C[C@@]3(C)[C@H]2CC[C@]3(O)C(=O)CO)[C@@]2(C)C=CC(=O)C=C12`, the compound was classed as inactive in assay [1], in assay [2], in [3], in assay [5], in [6] and in [7]. Also, in [9], the call was inactive.

For the compound `C=CC(=O)OCC(O)COc1ccccc1` (centres undefined), the result in assay [1], in assay [2], in [12], in assay [6], in assay [13] and in assay [7] was inactive. In addition, the call in assay [14], in assay [9] and in [10] was inactive. Besides, in assay [3], the AC50 is 24.3 µM (active).

As for `CC1CCC(C(C)(C)O)CC1` (centres undefined), the call in [1], in assay [2], in assay [3], in [4], in assay [12] and in assay [15] was inactive. Also, the compound was called inactive in assay [5], in [6], in assay [13], in assay [8], in [14] and in assay [9]. Further, the call in [10] was inactive.

In the case of `CC(C)=CCC/C(C)=C/COC=O`, the call in assay [1], in assay [2], in [3], in assay [11], in [5] and in assay [6] was inactive. The outcome in [13], in assay [7], in [8], in assay [14], in assay [9] and in [10] was inactive.

For the compound `CCCCNC(=O)NS(=O)(=O)c1ccc(C)cc1`, the compound was called inactive in assay [1], in [2], in [3], in assay [4], in [12] and in [15]. Moreover, the compound was classed as inactive in [6], in assay [8], in [14], in assay [9] and in assay [10].

`O=C1CCCCCCCCCCOCCCCO1`: the compound was classed as inactive in [1], in assay [16], in assay [17], in assay [3], in [4] and in assay [12]. In addition, the call in assay [5], in assay [13], in assay [7], in [14], in [9] and in assay [10] was inactive.

`CC(C)=CCC[C@H](C)CC=O`: the compound was classed as inactive in [1], in [16], in assay [3], in [12], in assay [15] and in assay [5]. Further, the compound was called inactive in [6], in assay [7], in [8], in [14], in [9] and in assay [10].

As a reminder, the AC50 is the concentration giving half of the maximal activity seen.

The values above are taken from PubChem BioAssay (EPA / NIEHS).
